Assay results: PubChem BioAssay AID624123 (The Scripps Research Institute Molecular Screening Center, 2012)
Calls of active or inactive are those of the source. The rule behind the calls is not given here.

test: GFP fluorescence inhibitors and quenchers, late-stage follow-up, artefact control for Rin1-Abl interaction inhibitor project, biochemical, dose response, round 1 (AID 624123); conditions: GFP fluorescence interference/quenching counterscreen

For CN(C(=O)c1ccc(NC(=O)Cc2ccc(NC(=O)C3CCN(C(=O)c4ccccc4)CC3)cc2)cc1)C1CC1, which IC50 is on record?
Its IC50 is > 67.5 µM (inactive).

For CN(C(=O)c1ccc(NC(=O)Cc2ccc(NC(=O)C3CCN(C(=O)c4ccc(F)cc4)CC3)cc2)cc1)C1CC1, which IC50 is on record?
Its IC50 is > 67.5 µM (inactive).

With COc1ccc(C(=O)N2CCC(C(=O)Nc3ccc(CC(=O)Nc4ccc(C(=O)N(C)C5CC5)cc4)cc3)CC2)cc1 as the compound, how does the IC50 read?
The IC50 was > 67.5 µM (inactive).

With CN(C(=O)c1ccc(NC(=O)Cc2ccc(NC(=O)C3CCN(C(=O)c4cccc(F)c4)CC3)cc2)cc1)C1CC1 as the compound, how does the IC50 read?
The IC50 was > 67.5 µM (inactive).
